Data as given in PubChem BioAssay.

Assay: hepatitis C replication reporter changes, two-sided – Huh7 cells, luciferase reporter, HCV replication inhibitor project, primary screen (AID 1109);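 further: huh7 hepatoma cells harbouring a luciferase neomycin HCV replicon reporter; luciferase luminescence as measure of HCV replicon replication; test concentration not given here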
Conditions: Huh7 HCV replicon luciferase reporter, 48 h; higher = more signal

Row | Compound | z-score
1 | O=C1C2C=CC(C(O)Cc3ccccc3)N(Nc3ccc([N+](=O)[O-])cc3)C2C(=O)N1c1ccccc1 (stereo unspecified) | -0.531
2 | CC(C)C[C@@H]1NC(=O)[C@H](CC(C)C)NC(=O)[C@@]23C(=O)N[C@@H](Cc4ccccc4)C2[C@H](C)[C@@]2(C)O[C@H]2C3/C=C/CC/C=C/CNC1=O (stereo partly specified) | -1.24
3 | COC(=O)[C@@]1(Cc2ccccc2CN=[N+]=[N-])N=C(c2ccc(OCCCO)cc2)O[C@H]1c1ccccc1N=[N+]=[N-] | -1.53
4 | CCOC(=O)C[C@H]1[C@H](OC(=O)Cc2ccc3c(c2)OCO3)[C@@H](NC(=O)c2ccc3ccccc3c2)c2cc(OCCCO)ccc2N1C(=O)Cc1ccc(OC)cc1 | -1.74
5 | C[N+](C)(C)CCCCNC(=O)[C@H]1C[C@H]2C(=O)NCC(=O)N2[C@H]1c1cccc(OCCO)c1 | -0.651
6 | C=C(/C(=C/C[C@@H](OC(=O)c1ccncc1)c1ccc(CO)o1)c1cnc2ccccc2c1)C(C)C | -1.05
7 | CCCNC(=O)[C@@]1(Sc2ccc(C)cc2)CC(=O)N(Cc2ccccc2Cl)[C@@H]1c1ccc(CO)cc1 | -2.42
8 | COC(=O)Cn1c(C(=O)N2CCCC2)cc2c1C[C@H]1CN(C(=O)c3ccccc3)[C@@](Cc3ccccc3)(C(=O)OC)[C@@H]21 | -1.02
9 | NC(=O)NCC#Cc1ccc2c(c1)[C@]1(C(=O)N2)[C@H](C(=O)N2CCCCCCC2)[C@H]2C(=O)O[C@H](c3ccccc3)[C@H](c3ccccc3)N2[C@@H]1c1ccccc1OCCO | -1.54
10 | Cc1ccc(S[C@]2(C(=O)NCCCN(C)C)CC(=O)N(C3CCCCC3)[C@@H]2c2ccc(CO)cc2I)cc1 | -3.67
11 | CCN1C(C)=C(C(=O)OC)[C@@H](c2ccccc2)N2C(=O)[C@@]3(C(=O)OC)O[C@@]12[C@@H]1C(=O)N(C)C(=O)[C@@H]13 | -0.0304
12 | CO[C@H]1COC(=O)[C@H](C)NC(=O)CC=C[C@@H](C)[C@H](NS(=O)(=O)c2ccc(C)cc2)COC(=O)CC=C[C@@H]1C | -0.05
13 | Cc1ccc(S(=O)(=O)N[C@H]2COC(=O)CC=C[C@H](C)COC(=O)N[C@@H](C)C(=O)CC=C[C@@H]2C)cc1 | -0.47
14 | CN1C2C=C(c3ccc(CO)cc3)C(C3C(=O)N(C(N)=O)C(=O)C32)C1c1cccs1 (stereo unspecified) | 0.374
15 | CCCC=C(CCC)[C@@H](NS(=O)(=O)c1ccc(C(F)(F)F)cc1)c1ccc(-c2ccccc2)cc1 | -1.08
16 | CO[C@H]1COC(=O)[C@@H](C)NC(=O)CC=C[C@@H](C)[C@H](OC)COC(=O)CC=C[C@@H]1C | -0.355
17 | C=CCC(OC(C)=O)[C@@H]1[C@@H](N(Cc2cc3ccccc3o2)C(=O)Cc2ccc(F)cc2)c2cc(OCCCO)ccc2N1C(=O)c1ccc(-c2ccccc2)cc1 (stereo partly specified) | 0.591
18 | Cc1ccc(N2C(=O)c3ccccc3[C@@H](C(=O)NCc3ccccc3)[C@@H]2c2ccc(CO)cc2)nc1 | -0.139

Row | Compound | z-score
19 | CCCC[C@@H]1C[C@H]1[C@@H](NC(=O)c1ccccc1)c1ccccc1C(F)(F)F | -0.696
20 | CN1C(=O)C2C=CC(C(O)c3ccc(N(C)C)cc3)N(Nc3ccc([N+](=O)[O-])cc3[N+](=O)[O-])C2C1=O (stereo unspecified) | -0.353
21 | O=C1C2C=CC(C(O)C#Cc3ccccc3)N(Nc3ccccc3)C2C(=O)N1c1ccccc1 (stereo unspecified) | -0.049
22 | Cc1ccc(S[C@]2(C(=O)NCCN3CCOCC3)CC(=O)N(C3Cc4ccccc4C3)[C@@H]2c2ccc(CO)cc2I)cc1 | -1.69
23 | O=C1O[C@@H](c2ccccc2)[C@@H](c2ccccc2)N2[C@@H](c3ccc(O)cc3)[C@]3(C(=O)Nc4ccccc43)[C@@H](C(=O)N3CCN(c4ncccn4)CC3)[C@H]12 | -1.91
24 | C=CC[C@]1(C(=O)NCC(O)CO)N=C(c2ccc(OCCCO)cc2)O[C@H]1c1ccccc1 (stereo partly specified) | -0.294
25 | CC[C@@H]1C=C(C(=O)O)[C@H](c2ccccc2)N1S(=O)(=O)c1ccc([N+](=O)[O-])cc1 | -0.661
26 | CN1CCC(CCCO)=CC1C1CC1 (stereo unspecified) | 0.306
27 | C=CC[C@]1(C(=O)N2CCCCC2)N=C(c2ccc(OCCCO)cc2)O[C@H]1c1ccccc1N=[N+]=[N-] | -0.668
28 | COc1cccc([C@@H]2[C@@H](C)CC[C@H]3C(=O)N4[C@H](c5cccc(OC)c5)[C@@H](C)CC[C@H]4C(=O)N23)c1 | 0.533
29 | COCCOC(=O)N1C(=O)[C@@]2(c3cc(C#CC4=CCCCC4)ccc31)[C@H](c1ccc(O)cc1)N1[C@H](c3ccccc3)[C@H](c3ccccc3)OC(=O)[C@H]1[C@@H]2C(=O)N1CCCCCCC1 | -0.387
30 | C=CCC(OC(C)=O)[C@@H]1[C@@H](N(Cc2cccc3ccccc23)C(=O)c2ccc(C)cc2)c2cc(OCCCO)ccc2N1C(=O)c1ccc(-c2ccccc2)cc1 (stereo partly specified) | -0.852
31 | C=CCN1C(=O)[C@]2(O[C@H](CCn3cc(CCO)nn3)[C@@H]([Si](C)(C)c3ccc(OC)cc3)[C@@H]2C)c2cc(NC(=O)c3ccc(OC)cc3)ccc21 | -3.44
32 | CC(=O)NCCCC[C@@H]1NC(=O)[C@@H]2C[C@H](C(=O)NCCCCCCN(C)C)[C@H](c3ccc(O)cc3)N2C1=O | 1.08
33 | CO[C@@H]1COC(=O)[C@H](COCc2ccccc2)NC(=O)CC=C[C@@H](C)[C@H](OC)COC(=O)[C@H](COCc2ccccc2)NC(=O)CC=C[C@H]1C | -0.0527
34 | COCCOC(=O)N1C(=O)[C@@]2(c3ccccc31)[C@H](C(=O)N1CCc3cc(OC)c(OC)cc3C1)[C@H]1C(=O)O[C@H](c3ccccc3)[C@H](c3ccccc3)N1[C@@H]2c1ccccc1OCCO | -1.51
35 | C=C(CCCC)/C(=C/C[C@@H](OC(=O)c1ccncc1)c1cccc(OCCO)c1)c1cc(C(=O)OC)ccc1OC | -2.29
36 | C#CCCCON=C1C[C@@H](O)[C@@H](O)[C@@H]2[C@@H]3C(=O)N(Cc4ccc5c(c4)OCO5)C(=O)[C@@H]3CC[C@@H]12 | 0.0713
